For nine compounds, growth results are on record in PubChem BioAssay (NCI).

Compounds without any hit were thinned out: in the full panel of roughly 83,000, 20% have a hit.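 Treatment: one concentration, 48 hours, 96-well format. Scoring: percent growth, with anything below 10 considered active.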 Unmarked numbers belong to inactive results. Calls of active or inactive are those of the source.

Common to all, as to test: NCI-60 one-dose screen, 48 h (100 = growth as untreated, 0 = no growth, -100 = all killed)
Holding throughout (details): 10 µM

For experiment [1], the system named is SN12C renal.
The subject of experiment [2] is UO-31 renal.
For experiment [3], the system named is TK-10 renal.
Experiment [4] concerns ACHN renal.
Experiment [5] concerns CAKI-1 renal.
Experiment [6] concerns A498 renal.
Experiment [7] concerns MOLT-4 leukemia.
The subject of experiment [8] is SR leukemia.
In experiment [9] the test system is RPMI-8226 leukemia.
For experiment [10], the system named is OVCAR-8 ovarian.
For experiment [11], the system named is OVCAR-5 ovarian.
For experiment [12], the system named is OVCAR-4 ovarian.
The subject of experiment [13] is SK-OV-3 ovarian.
Experiment [14] deals with IGROV1 ovarian.
The test system of experiment [15] is OVCAR-3 ovarian.
The test system of experiment [16] is EKVX NSCLC.
For experiment [17], the system named is CCRF-CEM leukemia.
Experiment [18] relates to HS 578T breast.
Experiment [19] has as its system NCI/ADR-RES ovarian.

Turning to `CC(C)(C)c1ccc(S(=O)(=O)N[C@H]2CC[C@H]3[C@@H]4CCc5cc(O)ccc5[C@H]4CC[C@]23C)cc1`, the growth in experiment [1] is 28.4%; in [2], 25.1%; in experiment [3], 67.5%; in experiment [4], 35.2%; in experiment [5], 38.9%; in experiment [6], 33.6%. Moreover, the growth is 16.8% in [7]; 20.5% in experiment [8]; 37.9% in experiment [9]; 50% in [10]; 92.7% in experiment [11]; 51.4% in experiment [12]. Besides, the growth in [13] is 87%; in experiment [14], 44.6%; in [15], 37.3%.

As to `COc1cc(N)c2ncccc2c1SC`, the growth in experiment [16] is 86%; in experiment [1], 105%; in experiment [4] it was 104%; in experiment [5] it was 99.2%; in [6], 71.8%; in experiment [17], 98.5%. Also, the growth is 101% in experiment [7]; 90.4% in experiment [8]; 100% in [9]; 101% in experiment [11]; 105% in experiment [12]; 108% in experiment [13]. Also, the growth in experiment [15] was 105%; in experiment [18], 92.5%; in experiment [19], 99.1%.

For the compound `C[C@]12CC[C@@H]3c4ccc(OS(=O)(=O)O)cc4CC[C@H]3[C@@H]1CC[C@@H]2NS(=O)(=O)c1ccc(-c2ccccc2)cc1`, the growth in experiment [1] is 68.7%; in experiment [2] it was 40.8%; in experiment [3], 93.3%; in experiment [4], 47.7%; in experiment [5], 66.2%; in [6], 85.1%. In addition, the growth is 31.4% in [7]; 38.6% in [8]; 32.4% in experiment [9]; 67.6% in experiment [10]; 113% in experiment [11]; 66.9% in experiment [12]. Besides, the growth in [13] is 91.6%; in experiment [14] it was 70.4%; in experiment [15], 52.6%; in [18], 89.3%; in experiment [19], 58.5%.

With `O[C@@H]1CO[C@H]2[C@@H]1OC[C@@H]2O`, the growth in experiment [16] was 87.6%; in experiment [1], 103%; in [2], 106%; in experiment [3], 117%; in experiment [4] it was 98.9%; in [5] it was 79.2%. Besides, the growth is 101% in [17]; 116% in experiment [7]; 112% in experiment [8]; 112% in experiment [9]; 102% in [10]; 92.6% in experiment [11]. In addition, the growth is 121% in experiment [12], 115% in [13], 120% in experiment [15] and 104% in experiment [19].

In the case of `COc1cc(-c2ccc[nH]2)[nH]c1/C=C1\N=C(C)C(C(=O)NC(C)C)=C1C`, the growth in experiment [16] was 35.4%; in experiment [1] it was 38.3%; in [2] it was -35% (active); in experiment [3], 17.7%; in [4], 12.6%; in experiment [5], 20%. The growth was 67.7% in experiment [6]; -14.2% (active) in [7]; -15.5% (active) in experiment [8]; 14.7% in experiment [10]; 43.2% in experiment [11]; 23.5% in experiment [12]. Besides, the growth in [13] is 50.7%; in [14] it was 34%; in experiment [15], 19.5%; in [19], 17.6%.

With `Cc1cc(C(C#N)c2ccc(Cl)cc2)c(Cl)cc1NC(=O)c1cc(I)cc(I)c1O` (stereo not given), the growth in experiment [16] was 41.2%; in experiment [1] it was 31%; in experiment [2], 79.8%; in experiment [3] it was 65.3%; in experiment [4] it was 79.8%; in [5], 38.7%. Moreover, the growth in [6] is -37% (active); in experiment [17], 19.1%; in experiment [7], 15.3%; in [9], 13.8%; in experiment [10], 53.4%; in experiment [11], 87.8%. Moreover, the growth in [12] is 82.6%; in experiment [13], 85.2%; in experiment [14], 51.7%; in experiment [15], 32.6%; in experiment [18], 26%; in experiment [19], 21.1%.

For the compound `CCCCCOC(=O)Nc1nc(=O)n(C2O[C@H](C)[C@@H](O)[C@H]2O)cc1F` (stereo not given in full), the growth in [16] was 99.2%; in experiment [1], 99.5%; in experiment [2], 82.1%; in [3] it was 98.5%; in [4], 99.6%; in experiment [5], 90.5%. For the same compound, the growth in experiment [6] was 82.3%; in experiment [17], 96.7%; in [7], 103%; in experiment [9], 101%; in experiment [10], 92.3%; in [11] it was 104%. For the same compound, the growth in [12] is 109%; in experiment [13], 93.4%; in experiment [14], 107%; in [15], 106%; in [18], 104%.

On to `CC1/C=C/C=C/C=C/C=C/C=C/C=C/C=C/C(O[C@@H]2O[C@H](C)[C@H](O)[C@@H](O)[C@@H]2N)CC(O)C(C(=O)O)C(O)CC(=O)CC(O)CC(O)CC(O)CC(=O)CCCC(=O)CC(=O)OC1C(C)CC(C)C(O)CC(=O)c1ccc(N)cc1` (stereo not given in full), for which the growth in experiment [16] was -98.6% (active); in [1] it was -93.4% (active); in experiment [2] it was -96.4% (active); in [3] it was -96.8% (active); in [4], -99.7% (active); in [5], -98.2% (active). Further, the growth was -98.4% (active) in experiment [6]; -59.2% (active) in [17]; -72.2% (active) in experiment [7]; -63.1% (active) in experiment [8]; -43.7% (active) in experiment [9]; -97.5% (active) in [10]. For the same compound, the growth in experiment [11] is -98.9% (active); in experiment [12] it was -96.1% (active); in [13], -100% (active); in experiment [14], -83.7% (active); in [15], -99.7% (active); in experiment [18], -52.8% (active). Besides, in experiment [19], the growth was -99.6% (active).

Consider `C[C@@H](O)[C@H]1C(=O)N2C(C(=O)O)=C(SC3CN[C@H](C(=O)N(C)C)C3)[C@H](C)[C@H]12` (stereo not given in full), for which the growth in experiment [16] is 104%; in [1], 99.5%; in experiment [2], 78.7%; in [3], 106%; in experiment [4], 96.9%; in experiment [5], 95.2%. In addition, the growth in [6] is 88.8%; in experiment [17] it was -40.1% (active); in experiment [7], 116%; in experiment [9], 96.5%; in [10], 107%; in experiment [11] it was 100%. The growth in [12] was 114%; in experiment [13], 115%; in experiment [14], 101%; in experiment [15], 116%; in experiment [19] it was 101%.
